PubChem BioAssay (Tox21)
Inconclusive results are not listed. Activity calls are given as the source filed them. Calls follow the shape of the dose curve; as a rule, active = well fitted cell-killing curve with a large enough effect in the repeat runs; inconclusive = weak or mixed curves, or effect the other way; inactive = flat fitted curve, though single readings scatter.

Assay: qHTS assay to identify small molecule antagonists of the androgen receptor (AR) signaling pathway using the MDA cell line in the presence of 0.5 nM R1881 - cell viability counter screen (AID 1259242); also: nearly all actives have a fitted effect of over 45% in size
Conditions: MDA-kb2 viability, CellTiter-Fluor protease fluorescence, 16 h; series mostly up to 92.4 µM; viability change, negative = cytotoxic: at the top concentration
Excerpt: U.S. Tox21 Program National Center for Advancing Translational Sciences [NCATS] NIH Chemical Genomics Center [NCGC] U.S. Environmental Protection Agency [EPA] National Institutes of Environmental Health Sciences [NIEHS] National Toxicology Program [NTP] U.S. Food and Drug Administration [FDA] Tox21 Assay Overview: Androgen receptor (AR) is an important member of the nuclear receptor family. Its signaling plays a critical role in AR-dependent prostate cancer and other androgen related diseases. Considerable attention has been given in the past decades to develop methods to study and screen for the environmental chemicals that have the potential to interfere with metabolic homeostasis, reproduction, developmental and behavioral functions. Therefore AR binding assay for screening androgen antagonists can be used to identify potential endocrine disruptors. MDA-kb2 cells (from ATCC, deposited by Wilson et al.) were used to screen for AR inhibitors against Tox21 compound libraries. These cells are human breast carcinoma cells that were stably transfected with a luciferase reporter gene under control of the MMTV promoter that contains response elements for both androgen receptor (AR) and glucocorticoid receptor (GR). The current screening for identification of AR inhibitors against Tox21 libraries used lower concentration of (0.5 nM) R1881 as a stimulator. The cytotoxicity of the Tox21 compound libraries against MDA-kb2 cell line was tested by measuring live-cell protease activity using CellTiter-Fluor assay in the same wells.
Tox21 Assay Protocol Summary: MDA-kb2 cells (cells cultured without CO2) were dispensed at 3,000 cells/well in 4 uL of culture medium into white wall/solid-bottom 1536-well plates (Corning Life Sciences, Corning, NY) using a Multidrop Combi (ThermoFisher Scientific, Waltham, MA) dispenser. After the assay plates were incubated at a 37C and 0% CO2 for 5 hr, 23 nL of compounds dissolved in DMSO, positive controls or DMSO only was transferred to the assay plate by a Pintool station (Kalypsys, San Diego, CA). The transfer of compounds was followed by the addition of 1 uL of 0.5 nM (final concentration) agonist (R1881)/culture medium using a Flying Reagent Dispenser (FRD, Aurora Discovery, San Diego, CA). The plates were incubated at 37C and 0% CO2 for 16 hr. For cytotoxicity assay, 1 uL of CellTiter-Fluor reagent (Promega Corporation, Madison, WI) was added to each well using the FRD and after 30 min incubation at 37C and 0% CO2, The fluorescence intensity was measured using ViewLux plate reader (PerkinElmer, Shelton, CT).
% is scaled to controls: 0 for no effect and ±100 for the full control effect; potency is read from the fitted curve at half-maximal effect.

Compound | Potency | viability change, negative = cytotoxic
CCCCC(CC)CN=C(N)NC(N)=NCCCCCCN=C(N)NC(N)=NCC(CC)CCCC (stereo not given) | 18.8 µM (active) | –
CCCC(C)c1ccccc1O (stereo not given) | – | 0.639% (inactive)
CC(=O)OCC(C)OC(C)=O (stereo not given) | – | 7.48% (inactive)
O=C(c1ccc(O)cc1O)c1ccc(O)cc1O | inactive | –
CNC(=O)c1ccccc1 | – | 1.88% (inactive)
CN(C/C=C/C#CC(C)(C)C)Cc1cccc2ccccc12 | – | -1.41% [at 42.5 µM] (inactive)
Nc1c2ccccc2nc2ccccc12 | inactive | –
Clc1ccc2nsnc2c1NC1=NCCN1 | – | -0.649% [at 42.5 µM] (inactive)
CC(C)OC(=O)c1cc2c(OCC(O)CNC(C)(C)C)cccc2[nH]1 (stereo not given) | – | -4.36% [at 42.5 µM] (inactive)
CCN(C(=O)N(CC)c1ccccc1)c1ccccc1 | – | 1.32% (inactive)
CC(NN)c1ccccc1 (stereo not given) | – | -1.49% [at 19 µM] (inactive)
CCCCCOc1ccccc1/C(=C\SC)n1ccnc1 | – | -3.28% [at 42.5 µM] (inactive)
C[n+]1cc2c3c(ccc2c2ccc4cc5c(cc4c21)OCO5)OCO3 | 10.3 µM (active) | –
O=C(OCC1CO1)C1CCCCC1C(=O)OCC1CO1 (stereo not given) | – | 3.95% (inactive)
CN(C)[C@@H]1C(=O)C(C(N)=O)=C(O)[C@@]2(O)C(=O)C3=C(O)c4c(O)ccc(Cl)c4[C@@H](O)[C@H]3C[C@@H]12 | – | 2.4% [at 42.5 µM] (inactive)
O=S1(=O)CC(Cl)(Cl)C(Cl)(Cl)C1 | 21.7 µM (active) | –
CCCN(CCC)c1c([N+](=O)[O-])cc(C(F)(F)F)c(N)c1[N+](=O)[O-] | 60.9 µM (active) | –
Cc1onc(-c2ccccc2Cl)c1C(=O)N[C@@H]1C(=O)N2[C@@H]1SC(C)(C)[C@@H]2C(=O)O | – | 1.83% [at 42.5 µM] (inactive)
CCCCN(CCCC)c1ccc(C(=O)c2ccccc2C(=O)O)c(O)c1 | – | -3.06% (inactive)
COc1cccc(N)c1 | – | -0.98% (inactive)

Compound | Potency | viability change, negative = cytotoxic
O=c1cccccc1O | – | -2% (inactive)
C/C=C(\C)C(=O)OCc1ccccc1 | – | -2.56% (inactive)
CCCCCCOC(=O)c1ccc(O)cc1 | inactive | –
Oc1c(Cl)cc(Cl)c2cccnc12 | – | -24.8% [at 42.5 µM] (inactive)
N=C1N=C(N)c2ccccc21 | – | -19.7% (inactive)
Cc1ccc(O)c(C(C)(C)C)c1 | inactive | –
O=C(Nc1ccc(Oc2ccc(Cl)cc2)c(Cl)c1)c1cc(I)cc(I)c1O | – | -4.84% [at 42.5 µM] (inactive)
OCCCCCCCCCCCCBr | – | -10.1% (inactive)
CCCCN1C(=O)[C@@H]([C@H](O)C2CCCCC2)NC(=O)C12CCN(Cc1ccc(Oc3ccc(C(=O)O)cc3)cc1)CC2 | – | -11.4% (inactive)
O=C(NO)C1(NS(=O)(=O)c2ccc(Oc3ccc(F)cc3)cc2)CCOCC1 | – | -11.3% (inactive)
O=C(N/N=C/c1ccccc1O)c1ccncc1 | – | -13.8% [at 42.5 µM] (inactive)
Cc1nc(-c2ccc3c(c2)CCN(CCC2CCC(NC(=O)/C=C/c4ccc(F)cc4)CC2)CC3)no1 (stereo not given) | – | -3.09% [at 42.5 µM] (inactive)
CCCCCCCC[N+](CCCCCCCC)(CCCCCCCC)CCCCCCCC | 9.67 µM (active) | –
Oc1cccc(-c2c3nc(c(-c4cccc(O)c4)c4ccc([nH]4)c(-c4cccc(O)c4)c4nc(c(-c5cccc(O)c5)c5ccc2[nH]5)CC4)C=C3)c1 | 7.5 µM (active) | –
N=C1C=CC(=C(c2ccc(N)cc2)c2ccc(N)cc2)C=C1 | 9.69 µM (active) | –
CCC1=C[C@@H]2CN(C1)Cc1c([nH]c3ccccc13)[C@@](C(=O)OC)(c1cc3c(cc1OC)N(C)[C@H]1[C@@](O)(C(=O)OC)[C@H](OC(C)=O)[C@]4(CC)C=CCN5CC[C@]31[C@@H]54)C2 | – | -12.7% [at 42.5 µM] (inactive)
Cc1oc(-c2ccccc2)nc1CCC(=O)c1ccc(CC2SC(=O)NC2=O)cc1 (stereo not given) | – | -7.3% [at 42.5 µM] (inactive)
O=C(c1ccc(F)cc1)C1CCN(CCn2c(=O)[nH]c3ccccc3c2=O)CC1 | – | 1.41% [at 42.5 µM] (inactive)
CCCC1O[C@@H]2C[C@H]3[C@@H]4CCC5=CC(=O)C=C[C@]5(C)[C@H]4[C@@H](O)C[C@]3(C)[C@]2(C(=O)CO)O1 (stereo not given in full) | inactive | –
CC(C)n1nc(-c2cc3cc(O)ccc3[nH]2)c2c(N)ncnc21 | – | -20.9% [at 42.5 µM] (inactive)
